# Assay results published in PubChem BioAssay AID1981 (Southern Research Specialized Biocontainment Screening …, 2009).
# Out of some 2,200 compounds screened, about 480 (22%) were called active. How the calls were made is not given here. Only a sample is shown. Entries with a potency or affinity are not part of this list.
# Assay: S. Typhimurium GFP fluorescence modified counterscreen for PhoP regulon inhibitor project dose response (AID 1981)
# Conditions: 4 h; series mostly up to 150 µM
row,SMILES,outcome
1,COc1ccc(-c2csc(Nc3cccnc3)n2)cc1,inactive
2,Nc1nnc(SCCOc2ccc(Br)cc2)s1,inactive
3,c1ccc(-c2cnn3nnnc3n2)cc1,inactive
4,CC(C)CNC(=S)NC1CCCC1,inactive
5,Cc1cc(/C=N/n2cnnc2)c(C)n1-c1ccc(OCc2ccc(F)cc2)cc1,inactive
6,COc1ccc(/C=C/c2nc3ccccc3n2Cc2ccccc2OC)cc1,inactive
7,COc1cccc(-n2c(N)c(C(=O)Nc3c(C)n(C)n(-c4ccccc4)c3=O)c3nc4ccccc4nc32)c1,inactive
8,COc1cccc(NC(=S)N/N=C2\CC(C)(C)Oc3ccc(O)cc32)c1,inactive
9,CCc1cc2c(NCCC(=O)O)nc(C)nc2s1,inactive
10,CN1c2ccccc2C(O)=C(C(=O)Nc2ccccc2)S1(=O)=O,inactive
11,O=C(Nc1cccc2ccccc12)c1ccc(Cn2cc(Cl)cn2)cc1,inactive
12,Cc1cc(C)n(-c2nc(NCCN(C)C)c3c4c(sc3n2)CCCC4)n1,inactive
13,Cc1ccc(-c2nnn(CC(=O)Nc3ccccc3-c3ccccc3)n2)c(-n2cnnn2)c1,inactive
14,N#Cc1ccc(COC(=O)c2ccc3c(=O)[nH]c(CN4CCOCC4)nc3c2)cc1,inactive
15,O=c1[nH]c(CN2CCCCC2)nc2ccccc12,inactive
16,Cc1cc(C(C)c2ccccc2)c(O)c(CN2CCOCC2)c1C (centres undefined),inactive
17,c1ccc(COc2cccc(CN3CCN(c4ccccn4)CC3)c2)cc1,inactive
18,CC1C(C#N)=C(N)OC2=C1C(=O)CCC2 (centres undefined),inactive
19,COc1ccc(C2C(C#N)=C(N)OC3=C2C(=O)CCC3)cc1Cn1cc([N+](=O)[O-])cn1 (centres undefined),inactive
20,CCN(CC)CCCn1c(=S)[nH]c2cc(OC)c(OC)cc2c1=O,inactive
21,Cn1c(CO)cnc1SCc1ccc([N+](=O)[O-])cc1,inactive
22,COc1ccccc1Nc1nc(-c2c(C)[nH]c3ccccc23)cs1,inactive
23,CCc1ccc(OCC(=O)Nc2ccc(-c3cc4ccccc4oc3=O)c(OC)c2)cc1,inactive

row,SMILES,outcome
1,COc1ccc2oc(=O)cc(C)c2c1,inactive
2,COc1ccc(S(=O)(=O)n2ccc(-c3ccc(OCCN(C)c4ccccn4)cc3)n2)cc1,inactive
3,NNC(=S)Nc1ccc(Cl)cc1,inactive
4,OCCNc1ccc(Cl)cc1,inactive
5,Cc1ccc(S(=O)(=O)NC2c3cccc4cccc(c34)C2Sc2n[nH]c(N)n2)cc1 (centres undefined),inactive
6,Brc1ccc(-c2cnc3n2CCCC3)cc1,inactive
7,CCCNC1=C(C)C(=O)C2=C(C1=O)C(COC(N)=O)[C@]1(OC)C3NC3CN21 (some centres undefined),inactive
8,Cc1ccc(S(=O)(=O)c2c(N)n(NC(=O)c3ccco3)c3nc4ccccc4nc23)cc1,inactive
9,O=C(c1cnsn1)N1CCN(c2ccccc2)CC1,inactive
10,COc1ccc(OC)c(C2C=C(C34CC5CC(CC(C5)C3)C4)NC(=S)N2)c1 (centres undefined),inactive
11,O=C(c1[nH]ncc1-c1ccc(Cl)cc1)C1CO1 (centres undefined),inactive
12,O=C(CSCc1cccc(CSCC(=O)Nc2ccc3ccccc3c2)n1)Nc1ccc2ccccc2c1,inactive
13,c1ccc(CSc2nnc(-c3ccncc3)o2)cc1,inactive
14,C=CCNc1nnc(Cl)c2ccccc12,inactive
15,S=C(NCc1ccncc1)Nc1ccc(Cl)c(Cl)c1,inactive
16,Cc1cc(-c2csc(NC(=O)c3ccccc3C(F)(F)F)n2)c(C)n1Cc1ccccc1,inactive
17,Cc1cccc(C(=O)NC(NCc2ccco2)C(Cl)(Cl)Cl)c1 (centres undefined),inactive
18,Cc1ccc2[nH]c3c(NCc4ccco4)ncnc3c2c1,inactive
19,c1ccc(CNc2nc(N3CCN(Cc4ccccc4)CC3)nc3ccccc23)cc1,inactive
20,Cc1ccc(-c2nc(NCc3cccnc3)c3ccccc3n2)cc1,inactive
21,Oc1ccccc1Nc1nc(NCc2ccco2)c2ccccc2n1,inactive
22,c1ccc(CNc2ncnc3ccccc23)cc1,inactive
23,c1ccc(CN2CCN(c3nc(NCc4ccco4)c4ccccc4n3)CC2)cc1,inactive

row,SMILES,outcome
1,c1coc(CNc2ncnc3ccccc23)c1,inactive
2,O=C(c1ccccc1)N1CCN(c2ccc([N+](=O)[O-])c(NCc3ccco3)c2)CC1,inactive
3,C/C(=N/NC(=O)Cc1cccn1C)c1ccccc1,inactive
4,COc1ccc(NC(=O)CCNS(=O)(=O)c2ccc3c(c2)CCC(=O)N3)cc1,inactive
5,O=C(Nc1nccs1)c1cc(-c2ccco2)nc2ccccc12,inactive
6,Cc1cn([C@H]2C[C@H](N=[N+]=[N-])[C@@H](CO)O2)c(=O)[nH]c1=O,inactive
7,COc1cccc(-c2nnc3sc(-c4ccc(C)cc4)nn23)c1,inactive
8,CN(CC(=O)N1CCN(c2ccccn2)CC1)S(=O)(=O)c1ccc2ccccc2c1,inactive
9,Cn1nnnc1SCC(=O)NC1CCCCC1,inactive
10,Nc1nnc(SCc2ccc(F)cc2Cl)s1,inactive
11,Cn1c(C(O)c2ccc(Br)cc2)nc(Cl)c1Cl (centres undefined),inactive
12,CCC1C2CN(C(C)=O)CC=C2C(C#N)=C(N)C1(C#N)C#N (centres undefined),inactive
13,Clc1ccc(-n2ncc3c(NCc4cccs4)ncnc32)cc1,inactive
14,CCn1c(Cc2ccccc2)nnc1SCC(=O)Nc1nc(C)c(C)s1,inactive
15,Nc1ccc2oc3ccccc3c2c1,inactive
16,CCOc1cc(C2C(C(=O)OC)=C(C)N=C3SCCC(=O)N32)ccc1OC(C)=O (centres undefined),inactive
17,CCCn1c(/N=C/c2ccc3c(c2)OCO3)nc2ccccc21,inactive
18,Cc1ccc(NS(=O)(=O)c2ccccc2)c2c1CC(C)(C)O2,inactive
19,COc1ccc(NC(=O)C(Sc2nnc(-c3ccncc3)n2-c2ccccc2C)c2ccccc2)cc1Cl (centres undefined),inactive
20,CC(=O)Cn1cnc2sc(-c3ccccc3)cc2c1=O,inactive
21,C/C(=N\Nc1nc2ccccc2[nH]1)c1ccc(Cl)s1,inactive
22,C/C(=N\Nc1nc2ccccc2[nH]1)c1cccs1,inactive
23,O=S(=O)(c1ccc(N2CCCC2c2nc3ccccc3s2)nc1)N1CCOCC1 (centres undefined),inactive

row,SMILES,outcome
1,O=C(/C=C/c1cccs1)N1CCN(Cc2ccc3c(c2)OCO3)CC1,inactive
2,CC(C)(C)NS(=O)(=O)c1ccc(CCC(=O)N2CCOCC2)cc1,inactive
3,Cc1cc(C(=O)CSc2nnnn2C)c(C)n1-c1ccc2c(c1)OCCO2,inactive
4,COC(=O)c1c(C)oc2ccc(NS(=O)(=O)c3cccs3)cc12,inactive
5,C(=N\N1CCN(Cc2ccccc2)CC1)/c1cccnc1,inactive
6,Cc1cc(N/N=C/c2cccc(Cl)c2)nc(NCc2ccccc2)n1,inactive
7,O=C(Nc1cccc(Cl)c1)C1C2CCC3C(CCC21)C3(Cl)Cl (centres undefined),inactive
8,O=C1CC(c2ccccc2)n2ncnc2N1 (centres undefined),inactive
9,O=C(NC(NC(=S)Nc1ccc(Cl)cc1)C(Cl)(Cl)Cl)c1ccco1 (centres undefined),inactive
10,Cc1onc(-c2ccccc2)c1C(=O)NC(=S)NNC(=O)c1ccc(O)cc1O,inactive
11,CCn1c(N)[n+](CC(=O)Nc2ccc(SC(F)F)cc2)c2ccccc21,inactive
12,FC(F)Oc1ccc(NC(=S)NCc2nc3ccccc3[nH]2)cc1,inactive
13,Cc1ccc2[nH]c3c(NCc4ccccc4)ncnc3c2c1,inactive
14,COC(=O)N1CCN(c2ccc(Cl)c(Cl)c2)CC1,inactive
15,Brc1ccc2nc3c(n2c1)CCCC3,inactive
16,Cc1ccccc1Nc1nc(-c2sc(NC(=O)c3cccc(Cl)c3)nc2C)cs1,inactive
17,CC(=O)Nc1ccc(C(=O)Nc2nc(-c3cc(C)n(Cc4ccccc4)c3C)cs2)cc1,inactive
18,CC(C)Cc1oc(C(=O)O)cc1CN,inactive
19,Nc1nc(C2CCCCC2)cs1,inactive
20,CCN(CC(=O)Nc1ccc(N2CCOCC2)cc1)Cc1nc2ccccc2c(=O)[nH]1,inactive
21,COc1ccc(OC)c(/C=N/NC(=O)c2cc3c(OC)c(OC)ccc3[nH]2)c1,inactive
22,COc1ccc(OC)c(/C=N/NC(=O)Cc2nc3ccccc3[nH]2)c1,inactive
23,C#CCOc1c(Cl)cc(/C=N/O)cc1OC,inactive

row,SMILES,outcome
1,Cc1nn(-c2ncc(C(F)(F)F)cc2Cl)c(=O)n1-c1cccc(Cl)c1,inactive
2,Cc1ccc(C)n1-c1cccc(N)c1,inactive
3,O=S1(=O)CC(O)C(Nc2ccccc2Cl)C1 (centres undefined),inactive
4,COc1ccccc1NC(=O)Cn1nnc(-c2ccccc2NC(=O)c2cccs2)n1,inactive
5,Fc1cc(Br)ccc1NC(=S)Nc1ccccc1,inactive
6,CCN(CC)S(=O)(=O)c1cccc(NC(=O)Nc2cccc(C(F)(F)F)c2)c1,inactive
7,COC(=O)Cc1ccc(NC(=S)N2CCN(c3ccc(F)cc3)CC2)cc1,inactive
8,O=S(=O)(Nc1ccc2ccccc2c1)c1ccccc1,inactive
9,Cc1scc(C(=O)O)c1-c1c(C(=O)O)csc1C,inactive
10,O=C(c1ccccc1)c1nc2ccccc2n(CCCn2c(=O)c(C(=O)c3ccccc3)nc3ccccc32)c1=O,inactive
11,CCCn1c(NCc2c[nH]c3ccccc23)nc2ccccc21,inactive
12,CCC(C)N1C(=O)/C(=C/c2ccc3c(c2)CCN3CCCCl)C(=O)NC1=S (centres undefined),inactive
13,COc1ccc(-n2c(=O)c3ccccc3n(CC(=O)Nc3cc(C)on3)c2=O)cc1OC,inactive
14,CCn1c2ccccc2c2cc(NC(=O)COc3ccccc3)ccc21,inactive
15,CCCSc1nc(N2CCCC2)c2c(c1C#N)CC(C)(C)OC2,inactive
16,c1nc(N2CCC3(CC2)OCCO3)c2c3c(sc2n1)CCCC3,inactive
17,C=CCc1ccccc1OCC(O)CN1CCN(CCN2C(=O)c3cccc4cccc(c34)C2=O)CC1 (centres undefined),inactive
18,COc1ccc([N+](=O)[O-])cc1N(CC(O)Cn1nnc2ccccc21)S(=O)(=O)c1ccc(C)cc1 (centres undefined),inactive
19,Cc1ccc(/C(O)=C2\C(=O)C(=O)N(CC(C)O)C2c2cccc(F)c2)cc1 (centres undefined),inactive
20,COc1ccc(C2CC(c3ccccc3)=NN2C(=O)COC(=O)c2cccnc2)cc1 (centres undefined),inactive
21,CCOC(=O)/C=C1\SCC(=O)N1CC(=O)NC1CCCCC1,inactive
22,COC(=O)c1ccc2c(=O)n(CCN3CCOCC3)c(SCC(=O)C(C)(C)C)nc2c1,inactive
